IL-1B inflam inh: blocks inflammasome-driven IL-1 beta release. THP-1 LPS/ATP IL-1B secretion, AlphaLISA, 16 h; active compounds read low. activity change, % at 57.5 µM. actives 4.7% (n = 360,000); in the data active = activity change below about -50%; inconclusive = mostly about -30% to -49%
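Secreted IL-1B measured by AlphaLISA bead assay after 16 h compound exposure of THP-1 cells; compounds (final up to 57.5 uM) added 1 h before LPS (250 ng/mL) and ATP (1.25 mM) stimulation; lower signal means less secretion.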
HT1080 IDH1KD tx: toxicity to HT-1080 IDH1 knockdown cells (counter line) | HT-1080 IDH1 knockdown viability, ATP luminescence, 48 h | Potency, µM (highest dose often 46.1 µM), inactives show at the top dose activity, negative = toxicity, usual class: cytotoxic | actives 2% (n = 360,000) | AID 686971;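 note: potency is the fitted concentration of half-maximal effect; 0% = DMSO wells and -100% = cell-free medium wells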
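IDH1KD HT-1080 cells, 750/well, RPMI + 5% FBS; compound pinned after 2 h settling; 48 h, 37 °C; CellTiter-Glo luminescence; % activity normalised to DMSO and no-cell wells; curves fitted, classed by r2 and efficacy.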
DT40 TDP1 no CPT: qHTS for Inhibitors of human tyrosyl-DNA phosphodiesterase 1 (TDP1): qHTS in cells in absence of CPT; Potency, µM (series often up to 46.2 µM), for the others: at the highest dose activity change, negative = growth inhibition, hits mostly inhibitors; AID 686978, 2013; DT40 Tdp1-/- hTDP1 cells, no CPT, ATP luminescence, 48 h; actives 15% (n = 420,000); note: potency is the fitted concentration of half-maximal effect; nearly all actives have a fitted effect of over 55% in size
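Stably hTDP1-transfected Tdp1-null chicken DT40 cells were treated with library compounds minus camptothecin and grown for at least 48 hr at 37 °C, after which cellular ATP was quantified by luminescence.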
DT40 TDP1 CPT: DT40-hTDP1 cell growth loss with CPT | chicken DT40 Tdp1-/-;hTDP1 cells + 20 nM CPT, ATP luminescence, 48 h | Potency, µM (doses to about 46.2 µM), for inactives: top-dose activity change, negative = growth inhibition, most hits filed as inhibitors | actives 12% (n = 420,000) | AID 686979; note: potency is the fitted concentration of half-maximal effect; nearly all actives have a fitted effect of over 55% in size
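Chicken DT40 Tdp1-/- cells stably complemented with human TDP1 were seeded at 400 cells/well in medium containing 20 nM camptothecin, exposed to pin-transferred compounds, and grown at 37 °C for at least 48 hr. Viability was read as ATP luminescence.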
HT1080-NT tox: kills 2HG-producing HT-1080-NT fibrosarcoma cells. Potency, µM (top dose mostly 46.1 µM), without a hit: at the top dose activity, negative = less viability, actives largely listed as cytotoxic. actives 1.6% (n = 360,000). AID 686970. HT-1080-NT fibrosarcoma viability, CellTiter-Glo ATP luminescence, 48 h;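 note: NT is the 2HG producing partner of a matched IDH1 knockdown line; potency is the fitted concentration of half-maximal effect; 0% = DMSO-treated cells and -100% = media-only wells without cells; nearly all actives have a fitted effect of over 55% in size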
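Compounds were tested in concentration-response format on HT-1080-NT cells for 48 hours at 37 degrees C. Cell viability came from CellTiter-Glo luminescence; curves were classified by r2, response magnitude and activity.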
* = called active by the depositor; i = inactive; u = inconclusive; x = no result shown; [ ] = another dose, or the depositor's remark. Only some compounds are listed: those with a hit (about 19% of all), similar ones and a draw of the others. Unless noted, calls come from the whole dose curve; as a rule, active = well fitted curve in the direction sought with a large enough effect; inconclusive = small, poorly fitted or top-dose-only effect, or another doubt; inactive = no such curve, though single readings can be large; an effect the other way counts as inactive or inconclusive. Unless noted, % is set by controls: 0 for no effect and ±100 for the full control effect.

SMILES	IL-1B inflam inh	HT1080 IDH1KD tx	DT40 TDP1 no CPT	DT40 TDP1 CPT	HT1080-NT tox
COc1cc(F)cc(-c2ccc3c(c2)c(-c2cccs2)c(-c2cc(OC)cc(OC)c2)n3C)c1	2	-4%	23µM*	18µM*	-17%
Cc1ccc(CN2CCCn3nc(C(=O)NCc4ccc(OC(C)C)cc4)cc3C2=O)cc1	x	x	16µM*	18µM*	x
O=C(CN1C(=O)/C(=C/c2ccccc2F)Sc2ccccc21)NCC1CCCO1 (stereo not given)	-9	-17%	u	u	-1%
CC(Oc1ccccc1)C(=O)Nc1nc(-c2ccncc2)cs1 (stereo not given)	-14	2%	-11%	u	-2%[9.24 µM]
CCCCn1c(-c2ccc(OC(F)F)cc2)nc2c1c(=O)[nH]c(=O)n2CC(C)C	31	3%	23µM*	21µM*	7%
CS(=O)(=O)c1ccc2nc(NC(=O)c3ccccc3Br)sc2c1	-12	-1%	-29%	-18%	18%
CC(C)(C)OC(=O)N1CCC(C(=O)Nc2cccc(C(=O)NCCCc3ccccc3)c2)CC1	102	-23%	21µM*	15µM*	-26%
Cc1cc(-c2n[nH]c(=S)n2/N=C/c2cccc(O)c2)n[nH]1	18	12%	-23%	-16%	-14%
COc1ccc(-c2cc3nc(-c4ccccc4)cc(N4CCC5(CC4)OCCO5)n3n2)cc1	-6	3%	u	26µM*	-10%
COc1ccc(-n2nc(C(=O)NCC(=O)NC(C)C)c3ccccc3c2=O)cc1	-6	11%	-9%	5%	6%
CCN(c1ccccc1)S(=O)(=O)c1nnc(NC(=O)COc2ccc(OC)cc2)s1	x	x	-8%	-2%	x
COc1cc(CNC(=O)Nc2nc(C(N)Cc3ccc(C(F)(F)F)cc3)cs2)cc(OC)c1OC (stereo not given)	-59*	u	12µM*	13µM*	u
CC(=O)c1ccc(N2Cc3ccccc3/C2=N\C(=O)Nc2ccc(Cl)cc2)cc1	0	-26%	u	u	-29%
COc1ccccc1N1CCN(CCCNC(=O)C2CCCN(c3ncnc4c3nc3n4CCCCC3)C2)CC1 (stereo not given)	-28	1%	u	u	-10%
C=CC[C@H](CC(=O)N[C@H](CO)Cc1ccccc1)C(=O)N[C@H](COC(=O)[C@@H](CC=C)CC(=O)OC(C)(C)C)Cc1c[nH]c2ccccc12	-28	-10%	u	u	-8%
COC(=O)[C@]12CCCCC=C1N(Cc1ccc3c(c1)OCO3)C(=O)[C@H](CC(=O)NCc1cccc3ccccc13)C2	-11	-19%	u	u	u
C#CCOCCOCCOCCNc1nc(N2CCN(C(=O)CCCCCCCCCCNC(=O)Cn3cc(CCCCCN)nn3)CC2)nc(N2CCN(C(=O)CCCCCCCCCCNC(=O)[C@H]([C@@H](C)CC)n3cc(CCCCCN)nn3)CC2)n1	-106*	u	u	23µM*	u
O=c1[nH]c2cc3ccccc3cc2nc1C(F)(F)F	-3	1%	-1%	-11%	-5%
Cn1c(=O)[nH]c(=O)c2c1nc(SCC(=O)Nc1ccccc1)n2Cc1ccccc1	-15	0%	18µM*	23µM*	-1%
COc1ccc(-n2nc(C(=O)NCC(=O)NCCC3=CCCCC3)c3ccccc3c2=O)cc1	-20	-10%	u	u	-12%
Cc1ccc(C(=O)Nc2cc3cc(Cl)ccc3oc2=O)cc1	x	x	1.5µM*	1.2µM*	x
N#CC1(NC(=O)CN2C(=O)c3ccc([N+](=O)[O-])cc3C2=O)CCCCC1	1	6%	-2%	-3%	7%
Cc1cc(C)nc(NS(=O)(=O)c2ccc(NC(=O)COc3ccc(Cl)cc3C)cc2)n1	x	x	18µM*	u	x
CC1(C)Cc2c(sc3nc(-c4cccs4)n(N)c(=O)c23)CO1	-12	u	23µM*	16µM*	u
CC12CCC(C(=O)Nc3ccncc3)(CC1O)C2(C)C (stereo not given)	15	-2%	-17%	4%	6%
SMILES	IL-1B inflam inh	HT1080 IDH1KD tx	DT40 TDP1 no CPT	DT40 TDP1 CPT	HT1080-NT tox
COc1cccc(C(C)(O)c2nc(/C=C/c3ccccc3)cs2)c1 (stereo not given)	29	-20%	18µM*	u	-29%
COc1cc2nc(Cl)nc(NC3CCN(Cc4ccccc4)CC3)c2cc1OC	x	-2%	10µM*	7.1µM*	0%
O=C(N/N=C/c1ccncc1)c1ccc(OCc2ccccc2)cc1	-16	-13%	0%	-25%	0%
N=c1n(CC(=O)c2ccc([N+](=O)[O-])cc2)c2ccccc2n1Cc1ccc(Cl)cc1	-28	-3%	5.2µM*	2.9µM*	-4%
COc1ccccc1COc1cccn2c(N(C)C(=O)CCC3CCCC3)c(C)nc12	-21	u	15µM*	18µM*	u
COc1ccc(NC(=O)CN(C)C(=O)C2CCCO2)cc1 (stereo not given)	-1	1%	14%	-9%	-6%[9.24 µM]
Cc1sc(=NC(=O)c2ccco2)n(C)c1-c1ccccc1	u	18%	u	u	6%
Nc1nnc(SCc2nc3scc(-c4ccccc4)c3c(=O)[nH]2)s1	16	13%	18µM*	23µM*	2%
COc1cccc(C2=Nc3cccc4cccc(c34)N2)c1	1	0%	u	u	-1%
O=C(C[n+]1cc(-c2ccc(F)cc2)n2c1CCC2)OCc1ccccc1	22	2%	0%	-10%	2%
O=C(CC(Cc1ccccc1)c1ccco1)NC1CCCCC1 (stereo not given)	-10	-7%	-16%	-13%	1%
Cc1nc2ccccc2n1CCCOc1ccccc1	10	u	23µM*	u	-11%
Cn1c(=O)c2c(nc(NCc3ccco3)n2CC(O)COc2ccccc2)n(C)c1=O (stereo not given)	-22	-4%	9.2µM*	u	1%
OCCCn1c(CCCNc2nc(-c3cccc(Br)c3)cs2)nc2cc(Cl)c(N3CCCCC3)cc21	0	u	16µM*	u	18µM*
COc1ccc(C(CNC(=O)COc2ccc(F)cc2Cl)N2CCCCC2)cc1 (stereo not given)	12	10%	21µM*	23µM*	18%
CCOC(=O)C1CCCN(C(=O)c2cn(C)c(=O)c3cc(OC)c(OC)cc23)C1 (stereo not given)	-23	-2%	-28%	-7%	0%
COc1ccc(CCNC(=O)/C(C#N)=C2\N=C(NC(=O)c3ccco3)c3ccccc32)cc1	9	6%	16µM*	u	u
O=C(O)CCSc1ccccn1	33	3%	0%	-4%	2%

Compound activity: PubChem BioAssay, National Center for Advancing Translational Sciences (NCATS)
